The record followed here is PubChem BioAssay (NCATS).

Inconclusive results are not listed. Unmarked numbers belong to inactive results. The call rests on the fitted dose curve; in most records, active means well fitted curve in the direction sought with a large enough effect; inconclusive means small, poorly fitted or top-dose-only effect, or another doubt; inactive means no such curve, though single readings can be large or run the other way.

Protein phosphatase 1D (Homo sapiens), sequence (O15297 whole entry, looked up): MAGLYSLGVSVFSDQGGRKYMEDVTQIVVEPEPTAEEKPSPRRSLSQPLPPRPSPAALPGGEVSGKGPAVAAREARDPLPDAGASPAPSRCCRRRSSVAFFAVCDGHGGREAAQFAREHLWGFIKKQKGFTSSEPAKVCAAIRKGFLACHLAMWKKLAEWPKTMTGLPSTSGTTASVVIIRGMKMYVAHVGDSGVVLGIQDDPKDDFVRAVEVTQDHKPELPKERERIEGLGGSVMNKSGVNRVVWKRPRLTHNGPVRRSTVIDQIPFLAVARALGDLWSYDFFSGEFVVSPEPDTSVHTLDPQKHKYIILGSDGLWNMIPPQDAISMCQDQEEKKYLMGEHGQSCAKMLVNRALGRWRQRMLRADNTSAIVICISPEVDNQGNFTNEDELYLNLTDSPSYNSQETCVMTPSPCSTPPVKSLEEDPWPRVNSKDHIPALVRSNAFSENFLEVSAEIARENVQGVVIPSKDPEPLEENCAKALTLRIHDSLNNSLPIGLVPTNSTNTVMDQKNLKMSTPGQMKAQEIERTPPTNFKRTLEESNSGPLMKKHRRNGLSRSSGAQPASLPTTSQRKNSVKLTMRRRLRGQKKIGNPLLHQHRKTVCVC

The experiment deals with Protein phosphatase 1D (Homo sapiens) (UniProt O15297). Put plainly: Rhodamine-PBP qHTS Assay for Modulators of WT P53-Induced Phosphatase 1 (WIP1) (AID 1347425). The following applies: recombinant WIP1, Rhodamine-PBP phosphate fluorescence, real-time; series mostly up to 57.5 µM; activity change, negative = inhibition: at the top concentration. An excerpt:
Assay Provider (PI): Nathan Coussens Ph.D.
National Center for Advancing Translational Sciences (NCATS), Rockville, MD
National Institute of Health (NIH), Bethesda, Maryland
WT P53-Induced Phosphatase 1 (WIP1) is a member of the magnesium-dependent serine/threonine protein phosphatase (PPM) family and is induced by P53 in response to DNA damage. In several human cancers, the WIP1 protein is overexpressed, which is generally associated with a worse prognosis. Although WIP1 is an attractive therapeutic target, no potent, selective, and bioactive small-molecule modulator with favorable pharmacokinetics has been reported. Phosphatase enzymes are among the most challenging targets for small molecules because of the difficulty of achieving both modulator selectivity and bioavailability. Another major obstacle has been the availability of robust and physiologically relevant phosphatase assays that are suitable for high-throughput screening.
Here, we describe two orthogonal biochemical WIP1 activity assays that utilize phosphopeptides from native WIP1 substrates. We optimized a RapidFire MS assay to quantify the enzymatically dephosphorylated peptide reaction product in a 384-well format. Additionally, a redshifted Rhodamine-PBP fluorescence assay was optimized in a 1,536-well format to enable real-time WIP1 activity measurements through the detection of the orthogonal reaction product, Pi. We validated these two optimized assays by quantitative high-throughput screening against the National Center for Advancing Translational Sciences (NCATS) Pharmaceutical Collection and used secondary assays to confirm and evaluate inhibitors identified in the primary screen.
SEQUENCE No. (e.g., 1, 2, 3, etc.); […] (e.g., Cells, Incubation, Reagent, etc.); VALUE; DESCRIPTION
1; Reagent; 3 uL; WIP1 (6.7 nM), Rh-PBP (13.3 uM), columns 1-48
3; Library Compounds; 23 nL; NCATS Pharmaceutical Collection, column 5-48
4; Control Compounds; DMSO in column 2, GSK2830371 (57.5 uM, final) in 3-fold serial dilutions in column 3, GSK2830371 (1.15 uM, final) in column 4
5; Time; 1 hr; incubation
6; Detection; fluorescence (f0); ViewLux, excitation filter = 525 nm, emission filter = 598 nm
7; Reagent; 1 uL; VEPP-pS-QETFS (40 uM), columns 2-48
8; Detection; fluorescence (f1); ViewLux, excitation filter = 525 nm, emission filter = 598 nm
NOTES (numbers refer to sequence above)
1 & 2; Black medium binding Greiner 1536-well plates (# 789176-F); assay buffer: 50 mM Tris-HCl pH 7.5, 30 mM MgCl2, 1mM TCEP, 0.1 mM EGTA, 75 ug/mL BSA; dispensed with a BioRaptr liquid handler (Beckman Coulter).
3 & 4; Kalypsys pintool (equipped with 1536 pinhead, Wako USA) transfer. Tip wash sequence: DMSO, methanol, 3 sec vacuum dry.
5; Room temperature incubation.
7; VEPPL-pS-QETFS in assay buffer dispensed with a BioRaptr; final reaction conditions: 5 nM WIP1, 10 uM VEPPL-pS-QETFS, 10 uM Rh-PBP, 50 mM Tris-HCl pH 7.5, 30 mM MgCl2, 1 mM TCEP, 0.1 mM EGTA, 75 ug/mL BSA.
8; Measurement taken at 1 min intervals for 11 min. Delta readout = f1 - f0.
In general terms: In qHTS, concentration-response curves come from the screen itself.
Take `COc1cc(N)c(Cl)cc1C(=O)NC1CN2CCC1CC2` (stereo not given): the “activity change, negative = inhibition” value was 17%.

Consider `CCC(=O)C(CCN(C)C)(c1ccccc1)c1ccccc1`, for which the “activity change, negative = inhibition” value was 11.2%.

With `CCNc1nc(Cl)nc(NCC)n1`, the “activity change, negative = inhibition” value was 8.57%.

Take `CNC(=O)Oc1cccc2ccccc12`: the “activity change, negative = inhibition” value was -3.4%.

`Clc1ccc(CO/N=C(\Cn2ccnc2)c2ccc(Cl)cc2Cl)c(Cl)c1`: the “activity change, negative = inhibition” value is 23.6%.

Take `Cc1c(Cl)c(=O)oc2cc(OP(=O)(OCCCl)OCCCl)ccc12`: the “activity change, negative = inhibition” value was -5.64%.

With `CCc1cc(OC)c(C[C@H](C)N)cc1OC`, the “activity change, negative = inhibition” value was -22% [at 116 µM].

As for `CC1COC2(c3ccccc3Cl)c3cc(Cl)ccc3NC(=O)CN12` (stereo not given), the “activity change, negative = inhibition” value was 9.81%.

As to `CCN(Cc1ccc(Cl)nc1)/C(=C/[N+](=O)[O-])NC`, the “activity change, negative = inhibition” value is 2.05%.

Consider `CCOC(=O)NC(O)C(Cl)(Cl)Cl` (stereo not given), for which the “activity change, negative = inhibition” value was 4.4%.

In the case of `C[C@]12CC[C@H](O)CC1=CC[C@@H]1[C@@H]2CC[C@]2(C)C(=O)CC[C@@H]12`, the “activity change, negative = inhibition” value was 4.92%.

Regarding `C[C@]12CC[C@H]3[C@@H](CCC4=CC(=O)CC[C@@H]43)[C@@H]1CC[C@@H]2O`, the “activity change, negative = inhibition” value was 7.42%.

For the molecule `CN(C)C(=S)SSC(=S)N(C)C`, the “activity change, negative = inhibition” value was 0.969%.

Regarding `CN(C)CCc1c[nH]c2ccccc12`, the “activity change, negative = inhibition” value is -21.6% [at 151 µM].

With `CCc1ccc(C2CCNCC2)cc1`, the “activity change, negative = inhibition” value was 11.4%.

In the case of `COc1ccc(CN2CCNCC2)c(OC)c1OC`, the “activity change, negative = inhibition” value is 5.71%.

With `COc1cc(CC(C)N)c(OC)cc1Br` (stereo not given), the “activity change, negative = inhibition” value was 9.15% [at 116 µM].

`COc1ccc2c(C(=O)c3ccc(Cl)cc3)c(C)n(CC(=O)O)c2c1`: the “activity change, negative = inhibition” value was -10.8%.

In the case of `CCOC(=O)C1(c2ccccc2)CCN(CCc2ccc(N)cc2)CC1`, the “activity change, negative = inhibition” value is 21.2%.

Turning to `CC(CC(C(N)=O)(c1ccccc1)c1ccccc1)N(C)C` (stereo not given), the “activity change, negative = inhibition” value was -2.05%.

Turning to `Oc1c(Br)cc(Br)cc1Br`, the “activity change, negative = inhibition” value is -20.8%.

In the case of `C[C@@H]1CN(C2CCC(C#N)(c3ccc(F)cc3)CC2)CC[C@]1(C(=O)O)c1ccccc1` (stereo not given in full), the “activity change, negative = inhibition” value is 0.538%.

Regarding `CCS(=O)(=O)C(C)(C)S(=O)(=O)CC`, the “activity change, negative = inhibition” value is -2.01%.

On to `CCOC(C(=O)OCCN(C)C)(c1ccccc1)c1ccccc1`, for which the “activity change, negative = inhibition” value is 12.9%.

On to `OC(c1ccccc1)(c1ccccc1)C1CCNCC1`, for which the “activity change, negative = inhibition” value was 8.88%.

Take `C[C@H](N)[C@H](O)c1ccc(O)c(O)c1`: the “activity change, negative = inhibition” value was -15%.

In the case of `CN1C(=O)CN=C(c2ccccc2)c2cc([N+](=O)[O-])ccc21`, the “activity change, negative = inhibition” value is 12.9%.

As to `NC1(c2ccccc2)CCCCC1`, the “activity change, negative = inhibition” value is 4.92% [at 116 µM].

For the molecule `CC1N=C(N)OC1c1ccccc1` (stereo not given), the “activity change, negative = inhibition” value was 10.4% [at 116 µM].

Turning to `O=c1[nH]c2cc(Cl)ccc2n1C1CCNCC1`, the “activity change, negative = inhibition” value was 17.8%.

`O=C(N[C@@H]1N=C(c2ccccc2F)c2cccc3c2N(CC3)C1=O)c1cc2ccccc2[nH]1`: the “activity change, negative = inhibition” value is -19%.

Turning to `NCc1cccnc1`, the “activity change, negative = inhibition” value is 10.9%.

In the case of `CCC(=O)O[C@H]1CC[C@H]2[C@@H]3CCC4=CC(=O)CC[C@]4(C)[C@H]3CC[C@]12C`, the “activity change, negative = inhibition” value was -0.395%.

As to `CC#C[C@]1(O)CC[C@H]2[C@@H]3C[C@H](C)C4=CC(=O)CC[C@]4(C)[C@H]3CC[C@@]21C`, the “activity change, negative = inhibition” value is 3.01%.

Take `Oc1ccc2[nH]cc(CCCCN3CC=C(c4ccccc4)CC3)c2c1`: the “activity change, negative = inhibition” value was 22.4%.

Regarding `C[C@H]1CNCCc2ccc(Cl)cc21`, the “activity change, negative = inhibition” value is 19.7%.

Consider `C[C@]12CC[C@H]3[C@@H](CCC4=CC(=O)CC[C@@]43C)[C@@H]1CC[C@@H]2C(=O)O`, for which the “activity change, negative = inhibition” value was 15.3%.

Regarding `CN1C(=O)CN=C(c2ccccc2)c2cc(Cl)ccc21`, the “activity change, negative = inhibition” value is -1.54%.

For `Oc1ccc([C@H]2CNCc3c2ccc(O)c3O)cc1O`, the “activity change, negative = inhibition” value is -15.9%.

For the molecule `O=C1NCN(c2ccccc2)C12CCN(CCCOc1ccc(F)cc1)CC2`, the “activity change, negative = inhibition” value is 12.8%.
